Experimental data as given in PubChem BioAssay (Tox21).
“And” between values parts separate entries of the source, which are not always exact repeats. Equal values may be shown once. Records with an inconclusive call do not appear. The source made the active and inactive calls. Unless noted, calls come from the whole dose curve; as a rule, active = well fitted curve in the direction sought with a large enough effect in the repeat runs; inconclusive = weak or mixed curves; inactive = no such curve, though single readings can be large; an effect the other way counts as inactive or inconclusive.

What was measured:
[1] = Caspase-3/7 induction in HepG2 cells by small molecules, qHTS assay (AID 1346978); note: nearly all actives have a fitted effect of over 15% in size
Procedure, shortened: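 Wild-type HepG2 cells, 2,000/well, settled 5 hr at 37 C and 5% CO2, then compound-treated for 17 hr; caspase-3/7 activity read by luminescent Caspase-Glo 3/7 after 30 min at room temperature.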

[2] = Caspase-3/7 induction in CHO-K1 cells by small molecules, qHTS assay (AID 1346980); note: nearly all actives have a fitted effect of over 15% in size; note: potency is the fitted concentration of half-maximal effect
Procedure, shortened: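 Wild-type CHO-K1 cells exposed to compounds for 17hr at 37 C, 5% CO2. Caspase-3/7 activity then measured by Caspase-Glo 3/7 luminescence after 30min at room temperature.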

[3] = Caspase-3/7 induction in HepG2 cells by small molecules, qHTS cell viability counter screen (AID 1346981); note: series mostly up to about 92 µM; nearly all actives have a fitted effect of over 30% in size
Procedure, shortened: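 Counter screen for cytotoxicity: HepG2 exposed 16 hr to compounds, then CellTiter-Fluor viability signal (fluorescence, 1 hr reagent incubation).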

[4] = molecular target: Nuclear receptor subfamily 1 group I member 2 (Homo sapiens) (UniProt O75469); assay: Human pregnane X receptor (PXR) small molecule agonists, qHTS assay (AID 1346982); note: nearly all actives have a fitted effect of over 35% in size; note: potency is the fitted concentration of half-maximal effect
Procedure, shortened: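 Luminescence (ONE-Glo, 30 min RT) after 24 hr compound exposure of PXR-Luc HepG2 cells; cells rested 5 hr post-plating in 5% charcoal-stripped FBS medium.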

[5] = molecular target: Acetylcholinesterase (Homo sapiens) (UniProt P22303); assay: Acetylcholinesterase (AChE) small molecule antagonists: colormetric cell-based qHTS assay (AID 1347395; calls by dose curve; note: nearly all actives have a fitted effect of over 30% in size)
Procedure, shortened: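 After overnight attachment at 37 C, SH-SY5Y cells get 30 min compound exposure; detection cocktail (acetylthiocholine, DTNB) then incubates 90 min at 37 C, and absorbance reflects AChE-generated thiocholine.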

[6] = molecular target: Acetylcholinesterase (Homo sapiens) (UniProt P22303); assay: Acetylcholinesterase (AChE) small molecule antagonists: enzyme-based qHTS assay (AID 1347397; calls by dose curve; note: nearly all actives have a fitted effect of over 55% in size); details: Potency: AChE enzyme activity inhibition
Procedure, shortened: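 Enzyme inhibition was scored from DTNB-detected thiocholine formed by recombinant human AChE acting on acetylthiocholine. The 30 min compound preincubation and 10 min substrate reaction were both run at room temperature, with DMSO as vehicle control.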

[7] = molecular target: Acetylcholinesterase (Homo sapiens) (UniProt P22303); assay: Acetylcholinesterase (AChE) small molecule antagonists: fluorescence cell-based qHTS assay (AID 1347398; calls by dose curve; note: nearly all actives have a fitted effect of over 50% in size); details: Potency: AChE activity
Procedure, shortened: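 Endogenous acetylcholinesterase of SH-SY5Y neuroblastoma cells is measured in situ. After overnight attachment and 30 min compound exposure, cells receive acetylthiocholine and Thiolite Green; fluorescence is read after 40 min at room temperature.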

[8] = molecular target: Acetylcholinesterase (Homo sapiens) (UniProt P22303); assay: Acetylcholinesterase (AChE) small molecule antagonists: enzyme-based qHTS assay with human liver microsomes (AID 1347399; calls by dose curve; note: nearly all actives have a fitted effect of over 60% in size); details: Potency: qHTS inhibition
Procedure, shortened: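 Recombinant human AChE (50 mU/mL in the enzyme mix) and human liver microsomes (0.25 mg/mL final) were preincubated with compound and NADPH (0.25 mg/mL final) for 30 min at 37 C. Acetylthiocholine/DTNB was then added; thiocholine was read colorimetrically after 10 min at room temperature.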

[9] = molecular target: Cytochrome P450 2D6 (Homo sapiens) (UniProt P10635); assay: Cytochrome P450 Family 2 Subfamily D Member 6 (CYP2D6) small molecule antagonists: luciferase reporter qHTS assay (AID 1671196); note: nearly all actives have a fitted effect of over 50% in size; note: potency is the fitted concentration of half-maximal effect
Procedure, shortened: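 Inhibition of CYP2D6 was gauged by loss of luminescence, since light produced tracks the luciferin generated from a proluciferin substrate. A 10 min room-temperature preincubation preceded 1 h NADPH-supported turnover.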

[10] = molecular target: Cytochrome P450 2C19 (Homo sapiens) (UniProt P33261); assay: Cytochrome P450 Family 2 Subfamily C Member 19 (CYP2C19) small molecule antagonists: luciferase reporter qHTS assay (AID 1671197); note: nearly all actives have a fitted effect of over 65% in size; note: potency is the fitted concentration of half-maximal effect
Procedure, shortened: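 First, compounds are pinned into enzyme-substrate mix and held 10 min at room temperature. Second, NADPH regeneration solution is added and plates incubate 1 h at 37C. Third, detection reagent is added and luminescence read after 20 min.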

[11] = molecular target: Cytochrome P450 1A2 (Homo sapiens) (UniProt P05177); assay: Cytochrome P450 Family 1 Subfamily A Member 2 (CYP1A2) small molecule antagonists: luciferase reporter qHTS assay (AID 1671199); note: nearly all actives have a fitted effect of over 50% in size; note: potency is the fitted concentration of half-maximal effect
Procedure, shortened: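 Signal from luciferin formed by CYP1A2 from a proluciferin substrate is read as luminescence, expressed in relative luminescence units. Compounds sit with enzyme 10 min, NADPH-driven reaction runs 1 h, all at room temperature.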

[12] = molecular target: Voltage-gated inwardly rectifying potassium channel KCNH2 (Homo sapiens) (UniProt Q12809); assay: Human Ether-a-go-go-Related Gene (hERG) channel small molecule antagonists: fluorescence cell-based qHTS assay (AID 1671200); note: nearly all actives have a fitted effect of over 50% in size; note: potency is the fitted concentration of half-maximal effect
Procedure, shortened: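 In this thallium-flux screen, overnight-cultured U2OS cells bearing the channel are dye-loaded in darkness for an hour, rested 10 min at room temperature, and then monitored kinetically at 480/540 nm for two minutes post-stimulus.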

[13] = molecular target: Cytochrome P450 3A4 (Homo sapiens) (UniProt P08684); assay: Cytochrome P450 Family 3 Subfamily A Member 4 (CYP3A4) small molecule antagonists: luciferase reporter qHTS assay (AID 1671201); note: nearly all actives have a fitted effect of over 50% in size; note: potency is the fitted concentration of half-maximal effect
Procedure, shortened: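 CYP3A4 activity was followed with a P450-Glo proluciferin substrate. Test compounds in DMSO were preincubated 10 min; NADPH regeneration then ran 1 h, and light output was read 20 min after detection reagent.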

[14] = molecular target: Cytochrome P450 2C9 (Homo sapiens) (UniProt P11712); assay: Cytochrome P450 Family 2 Subfamily C Member 9 (CYP2C9) small molecule antagonists: luciferase reporter qHTS assay (AID 1671198); note: nearly all actives have a fitted effect of over 50% in size; note: potency is the fitted concentration of half-maximal effect
Procedure, shortened: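 P450-Glo proluciferin substrate with CYP2C9 enzyme; 10 min RT preincubation, then NADPH regeneration 1 h at 37C; luciferin detection reagent 20 min RT, luminescence in relative luminescence units.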

[15] = Caspase-3/7 induction in CHO-K1 cells by small molecules, qHTS cell viability counter screen (AID 1346979); note: nearly all actives have a fitted effect of over 35% in size
Procedure, shortened: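 Following a 5hr settling period, CHO-K1 cells at 1,500 per well received DMSO-dissolved compounds. Cell viability was quantified 16hr later by CellTiter-Fluor fluorescence, measured after 1hr with reagent at 37C.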

[16] = molecular target: Nuclear receptor subfamily 1 group I member 2 (Rattus norvegicus) (UniProt Q9R1A7); assay: Rat pregnane X receptor (rPXR) activation by small molecules, qHTS assay (AID 1346983); details: rPXR luciferase reporter cells, One-Glo luminescence, 24 h; max activation: hits give high values; note: nearly all actives have a fitted effect of over 20% in size
Procedure, shortened: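 Cell-based rPXR activation assay: rPXR cells, 2,000 per well, rested 5hr at 37 C, then exposed to compounds in DMSO for 24 hr at 37 C. Luciferase activity read by One-Glo luminescence after 30 min at room temperature.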

[17] = molecular target: Nuclear receptor subfamily 1 group I member 2 (Homo sapiens) (UniProt O75469); assay: CYP3A4 induction through human pregnane X receptor (PXR) by small molecules, qHTS assay (AID 1346984); note: nearly all actives have a fitted effect of over 40% in size
Procedure, shortened: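 DPX-2 reporter cells; 24h cpd, 37C; Luciferin-IPA 3uM final x3h; One-Glo 30 min RT; lumi read.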

[18] = molecular target: Nuclear receptor subfamily 1 group I member 2 (Homo sapiens) (UniProt O75469); assay: Human pregnane X receptor (PXR) activation by small molecules, qHTS assay (AID 1346985); note: nearly all actives have a fitted effect of over 40% in size
Procedure, shortened: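 DPX-2 cells (HepG2 co-transfected with a PXR response element and a CYP3A4-promoter luciferase construct) were seeded at 2,000 per well, rested 5 hr at 37C, then exposed to DMSO-dissolved compounds for 24 hr. Activation was read as luciferase luminescence.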
% is set by controls: 0 for no effect and ±100 for the full control effect.

Cytochrome P450 3A4 (Homo sapiens), sequence (P08684 whole entry, looked up): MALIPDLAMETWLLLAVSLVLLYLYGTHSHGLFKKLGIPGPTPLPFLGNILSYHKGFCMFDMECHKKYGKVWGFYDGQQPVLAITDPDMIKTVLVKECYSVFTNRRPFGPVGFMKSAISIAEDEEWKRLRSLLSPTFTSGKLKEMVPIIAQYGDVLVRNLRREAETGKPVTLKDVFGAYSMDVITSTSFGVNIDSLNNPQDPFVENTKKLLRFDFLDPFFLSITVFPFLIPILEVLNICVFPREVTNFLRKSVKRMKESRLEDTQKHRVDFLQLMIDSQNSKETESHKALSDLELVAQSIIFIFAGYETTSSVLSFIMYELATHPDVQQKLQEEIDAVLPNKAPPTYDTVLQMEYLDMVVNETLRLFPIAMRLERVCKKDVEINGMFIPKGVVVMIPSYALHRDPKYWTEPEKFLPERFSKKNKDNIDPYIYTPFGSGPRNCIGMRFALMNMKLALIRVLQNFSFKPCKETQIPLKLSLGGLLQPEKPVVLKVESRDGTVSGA
Cytochrome P450 2D6 (Homo sapiens), sequence (P10635 whole entry, looked up): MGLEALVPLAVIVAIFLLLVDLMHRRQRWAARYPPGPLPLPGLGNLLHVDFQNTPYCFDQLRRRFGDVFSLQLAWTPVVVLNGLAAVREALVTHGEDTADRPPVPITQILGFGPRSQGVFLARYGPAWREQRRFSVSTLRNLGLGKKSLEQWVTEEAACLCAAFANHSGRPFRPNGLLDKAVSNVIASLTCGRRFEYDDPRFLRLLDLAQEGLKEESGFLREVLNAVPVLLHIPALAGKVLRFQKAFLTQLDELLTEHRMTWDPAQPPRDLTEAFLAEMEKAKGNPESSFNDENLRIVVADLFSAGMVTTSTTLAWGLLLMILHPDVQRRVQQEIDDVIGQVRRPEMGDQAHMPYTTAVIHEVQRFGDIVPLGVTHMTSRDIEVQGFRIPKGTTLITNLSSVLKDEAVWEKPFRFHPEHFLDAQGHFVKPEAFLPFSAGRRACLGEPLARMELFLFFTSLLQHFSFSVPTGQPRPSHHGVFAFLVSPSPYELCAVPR
Nuclear receptor subfamily 1 group I member 2 (Homo sapiens), sequence (O75469 whole entry, looked up): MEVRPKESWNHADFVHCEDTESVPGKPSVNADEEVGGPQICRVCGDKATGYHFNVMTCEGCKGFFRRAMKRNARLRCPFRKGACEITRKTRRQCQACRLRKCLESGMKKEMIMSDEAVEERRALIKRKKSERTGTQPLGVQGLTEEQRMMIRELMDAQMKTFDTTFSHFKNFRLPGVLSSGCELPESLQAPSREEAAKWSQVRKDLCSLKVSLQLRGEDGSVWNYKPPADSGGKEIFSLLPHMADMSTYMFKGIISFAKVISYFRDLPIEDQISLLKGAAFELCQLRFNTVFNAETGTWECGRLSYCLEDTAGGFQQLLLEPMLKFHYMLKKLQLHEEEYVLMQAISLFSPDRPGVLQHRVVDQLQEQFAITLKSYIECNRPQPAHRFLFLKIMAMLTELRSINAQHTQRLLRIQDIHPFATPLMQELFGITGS
Cytochrome P450 1A2 (Homo sapiens), sequence (P05177 whole entry, looked up): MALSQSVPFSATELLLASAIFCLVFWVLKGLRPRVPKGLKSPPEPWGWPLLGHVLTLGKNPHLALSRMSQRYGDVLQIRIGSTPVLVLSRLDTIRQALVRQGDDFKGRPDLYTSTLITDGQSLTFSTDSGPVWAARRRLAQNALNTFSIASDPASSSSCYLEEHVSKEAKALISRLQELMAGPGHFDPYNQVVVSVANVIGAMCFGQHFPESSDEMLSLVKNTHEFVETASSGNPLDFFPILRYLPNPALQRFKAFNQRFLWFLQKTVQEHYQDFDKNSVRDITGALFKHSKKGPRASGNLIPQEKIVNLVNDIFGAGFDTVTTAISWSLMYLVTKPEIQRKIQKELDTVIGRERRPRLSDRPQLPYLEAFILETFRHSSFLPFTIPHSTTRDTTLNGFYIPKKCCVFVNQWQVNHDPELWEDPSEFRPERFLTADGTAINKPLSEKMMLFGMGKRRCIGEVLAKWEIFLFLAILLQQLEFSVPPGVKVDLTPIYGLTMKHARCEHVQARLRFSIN
Acetylcholinesterase (Homo sapiens), sequence (P22303 whole entry, looked up): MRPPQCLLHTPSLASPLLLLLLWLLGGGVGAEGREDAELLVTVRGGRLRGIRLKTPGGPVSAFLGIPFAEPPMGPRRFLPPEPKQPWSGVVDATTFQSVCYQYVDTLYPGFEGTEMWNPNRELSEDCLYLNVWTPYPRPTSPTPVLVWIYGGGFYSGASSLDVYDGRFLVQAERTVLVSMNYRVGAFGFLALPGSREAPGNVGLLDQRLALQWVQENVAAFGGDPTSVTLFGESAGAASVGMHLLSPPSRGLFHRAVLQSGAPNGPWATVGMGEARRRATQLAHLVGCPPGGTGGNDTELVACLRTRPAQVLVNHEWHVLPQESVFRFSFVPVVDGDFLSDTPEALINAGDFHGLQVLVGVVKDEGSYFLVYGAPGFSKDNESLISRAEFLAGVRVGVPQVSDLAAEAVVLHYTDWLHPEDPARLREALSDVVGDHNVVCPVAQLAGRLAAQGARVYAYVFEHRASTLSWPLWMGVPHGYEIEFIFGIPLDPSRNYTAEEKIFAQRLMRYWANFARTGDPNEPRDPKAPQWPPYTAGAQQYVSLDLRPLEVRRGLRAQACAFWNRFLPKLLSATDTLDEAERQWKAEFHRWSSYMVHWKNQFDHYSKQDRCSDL
Cytochrome P450 2C19 (Homo sapiens), sequence (P33261 whole entry, looked up): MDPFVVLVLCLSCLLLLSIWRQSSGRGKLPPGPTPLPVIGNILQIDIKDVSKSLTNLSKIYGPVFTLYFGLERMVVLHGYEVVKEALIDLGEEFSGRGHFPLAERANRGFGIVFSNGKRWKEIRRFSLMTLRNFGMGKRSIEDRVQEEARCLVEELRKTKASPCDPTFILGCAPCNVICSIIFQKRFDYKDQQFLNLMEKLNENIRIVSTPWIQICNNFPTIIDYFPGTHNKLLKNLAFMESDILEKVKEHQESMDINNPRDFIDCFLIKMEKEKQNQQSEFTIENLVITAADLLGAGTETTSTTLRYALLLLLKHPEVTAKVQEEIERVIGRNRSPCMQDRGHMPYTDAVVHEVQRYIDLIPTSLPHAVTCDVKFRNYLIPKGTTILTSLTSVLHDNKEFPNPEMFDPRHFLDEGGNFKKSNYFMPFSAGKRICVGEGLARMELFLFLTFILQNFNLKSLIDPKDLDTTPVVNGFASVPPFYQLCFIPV
Voltage-gated inwardly rectifying potassium channel KCNH2 (Homo sapiens), sequence (Q12809 whole entry, looked up): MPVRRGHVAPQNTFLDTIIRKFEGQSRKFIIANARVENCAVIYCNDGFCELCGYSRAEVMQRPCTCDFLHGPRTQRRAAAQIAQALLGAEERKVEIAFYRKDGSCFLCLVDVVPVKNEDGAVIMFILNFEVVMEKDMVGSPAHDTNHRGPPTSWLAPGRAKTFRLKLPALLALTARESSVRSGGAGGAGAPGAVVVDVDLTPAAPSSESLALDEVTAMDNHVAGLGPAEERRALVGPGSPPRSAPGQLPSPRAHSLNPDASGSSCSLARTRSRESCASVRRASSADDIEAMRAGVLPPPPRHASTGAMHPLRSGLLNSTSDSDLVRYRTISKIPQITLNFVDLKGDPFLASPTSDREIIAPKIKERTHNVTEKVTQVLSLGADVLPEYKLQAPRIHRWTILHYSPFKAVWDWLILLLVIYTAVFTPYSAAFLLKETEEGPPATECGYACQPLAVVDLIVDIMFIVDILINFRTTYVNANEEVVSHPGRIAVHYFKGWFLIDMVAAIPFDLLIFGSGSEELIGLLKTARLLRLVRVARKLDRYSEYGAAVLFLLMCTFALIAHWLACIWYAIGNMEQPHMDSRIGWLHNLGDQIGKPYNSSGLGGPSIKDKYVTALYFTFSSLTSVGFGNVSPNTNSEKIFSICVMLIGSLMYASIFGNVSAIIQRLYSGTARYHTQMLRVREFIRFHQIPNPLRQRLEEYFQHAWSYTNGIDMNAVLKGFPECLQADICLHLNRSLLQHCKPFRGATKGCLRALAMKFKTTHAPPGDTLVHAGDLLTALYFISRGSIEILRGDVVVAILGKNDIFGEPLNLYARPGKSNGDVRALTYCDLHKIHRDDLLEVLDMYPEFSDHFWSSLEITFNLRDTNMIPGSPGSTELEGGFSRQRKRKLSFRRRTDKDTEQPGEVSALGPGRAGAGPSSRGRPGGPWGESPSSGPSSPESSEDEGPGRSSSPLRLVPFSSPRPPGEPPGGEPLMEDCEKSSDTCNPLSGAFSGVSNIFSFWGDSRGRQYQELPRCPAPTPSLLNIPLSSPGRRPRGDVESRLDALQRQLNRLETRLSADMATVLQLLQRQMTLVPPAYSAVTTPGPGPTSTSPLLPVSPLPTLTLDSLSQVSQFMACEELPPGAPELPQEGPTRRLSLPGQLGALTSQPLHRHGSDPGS
Cytochrome P450 2C9 (Homo sapiens), sequence (P11712 whole entry, looked up): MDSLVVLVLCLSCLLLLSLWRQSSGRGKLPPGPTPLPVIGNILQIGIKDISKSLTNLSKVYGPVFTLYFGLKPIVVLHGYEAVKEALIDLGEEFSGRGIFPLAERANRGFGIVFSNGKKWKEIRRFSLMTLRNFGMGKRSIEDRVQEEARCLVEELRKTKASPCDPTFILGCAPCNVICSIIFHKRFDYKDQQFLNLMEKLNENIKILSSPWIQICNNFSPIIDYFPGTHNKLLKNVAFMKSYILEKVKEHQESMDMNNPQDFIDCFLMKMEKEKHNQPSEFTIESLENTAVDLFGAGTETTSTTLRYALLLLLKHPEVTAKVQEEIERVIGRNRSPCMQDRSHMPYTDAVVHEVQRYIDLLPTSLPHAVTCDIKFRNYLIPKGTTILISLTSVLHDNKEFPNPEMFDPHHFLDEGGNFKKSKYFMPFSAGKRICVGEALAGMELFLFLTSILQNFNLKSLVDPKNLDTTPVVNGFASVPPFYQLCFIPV

C[C@H]1[C@H](c2ccc(Cl)cc2)SC(=O)N1C(=O)NC1CCCCC1
active: Potency [4] 6.86 µM | Potency [10] 5.03 µM | Potency [11] 35.6 µM | Potency [12] 38.9 µM | Potency [13] 7.96 µM
inactive: Potency [1] | Potency [2] | Potency [3] | Potency [5] | Potency [6] | Potency [7] | Potency [8] | Potency [9]

COc1ccc2[nH]cc(CCN(C(C)C)C(C)C)c2c1
active: Potency [9] 4.09 µM | Potency [11] 40.9 µM | Potency [12] 28.2 µM
inactive: Potency [1] | Potency [2] | Potency [3] | Potency [4] | Potency [14] | Potency [13]

O=S1OCC2C(CO1)C1(Cl)C(Cl)=C(Cl)C2(Cl)C1(Cl)Cl (stereo unspecified)
active: Potency [9] 4 µM | Potency [10] 3.18 µM and 3.56 µM | Potency [14] 35.6 µM and 31.7 µM | Potency [12] 21.9 µM and 27.5 µM | Potency [13] 283 nM and 633 nM
inactive: Potency [2] | Potency [5] | Potency [6] | Potency [8] | Potency [11]

CN1C(=O)[C@@H](NC(=O)c2cc3ccccc3[nH]2)N=C(c2ccccc2)c2ccccc21
active: Potency [14] 4.9 µM
inactive: Potency [1] | Potency [15] | Potency [3] | max activation [16] -0.0388% | Potency [17] | Potency [18] | Potency [5] | Potency [6] | Potency [7] | Potency [8] | Potency [9] | Potency [11] | Potency [13]

CCCCCCC[CH2][Sn]([Cl])([Cl])[CH2]CCCCCCC
active: Potency [2] 68.5 µM | Potency [11] 35.6 µM
inactive: Potency [3] | Potency [5] | Potency [6] | Potency [8] | Potency [10] | Potency [12] | Potency [13]

S=C=NCCc1ccccc1
inactive: Potency [1] | Potency [2] | Potency [3] | Potency [5] | Potency [6] | Potency [7] | Potency [8]
active: Potency [4] 54.6 µM | Potency [9] 11.3 µM | Potency [10] 20.1 µM | Potency [12] 15.5 µM | Potency [13] 20.1 µM

c1csc(-c2ccc(-c3cccs3)s2)c1
inactive: Potency [1] | Potency [2] | Potency [3] | Potency [5] | Potency [6] | Potency [7] | Potency [8] | Potency [12] | Potency [13]
active: Potency [4] 19.3 µM | Potency [10] 17.8 µM | Potency [14] 10 µM | Potency [11] 1.12 µM

O=[N+]([O-])C(Br)Br
inactive: Potency [1] | Potency [2] | Potency [3] | Potency [4] | Potency [5] | Potency [7] | Potency [8] | Potency [9] | Potency [11] | Potency [12] | Potency [13]
